# Test results: PubChem BioAssay (EPA / NIEHS)
# Records with an inconclusive call do not appear. The source made the active and inactive calls. Rule for the calls: active = hit-call score of the fitted dose curve at least 0.9, where 1 is the maximum; inconclusive = response in the unintended direction; inactive = score below 0.9.
# Legend:
# [1] = target: Estrogen receptor beta (Homo sapiens) (UniProt Q92731); assay: ATG_hERb_XSP1: Attagene TRANS-FACTORIAL Multi-Species (XSP1) HepG2 Assay for human Estrogen Receptor (ESR2) (AID 2283788)
# Outline: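 Read-out: reporter mRNA induction by RT-PCR, HpaI digestion and capillary electrophoresis fluorescence, fitted in positive direction relative to DMSO baseline. Human liver HepG2 cells expressing ERβ-Gal4 fusion, dosed 24 h, medium containing 3 nM 6-alpha-fluorotestosterone.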
# [2] = target: GAL4 Transcription Factor (Internal Marker), GAL4 (gene 855828) (UniProt P04386); assay: ATG_GAL4_XSP1: Attagene TRANS-FACTORIAL Multi-Species (XSP1) HepG2 Assay for GAL4 Transcription Factor (Internal Marker) (AID 2283789)
# Outline: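 HepG2 cells transiently transfected with multiplexed GAL4-UAS reporter units were exposed for 24 h with 3 nM 6-alpha-fluorotestosterone present. Reporter mRNA was quantified by RT-PCR, FAM labelling, HpaI digestion and capillary electrophoresis; background-control readout, gain-of-signal versus DMSO.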
# [3] = ATG_M_06_XSP1: Attagene TRANS-FACTORIAL Multi-Species (XSP1) HepG2 Assay for M06 Transcription Factor (Internal Marker) (AID 2283790)
# Outline: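 Transfected HepG2 multi-reporter system treated 24 h in the presence of 3 nM 6-alpha-fluorotestosterone. The M06 internal marker transcript was quantified by RT-PCR with capillary electrophoresis as a background control, and gain of signal was scored versus DMSO.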
# [4] = ATG_M_61_XSP1: Attagene TRANS-FACTORIAL Multi-Species (XSP1) HepG2 Assay for M61 Transcription Factor (Internal Marker) (AID 2283797)
# Outline: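 HepG2 cells transiently transfected with multiplexed GAL4-driven reporter units, dosed 24 h with 3 nM 6-alpha-fluorotestosterone present. Reporter mRNA quantified by RT-PCR, 6-FAM labelling, HpaI digestion and capillary electrophoresis; internal-marker background control, gain of signal versus DMSO.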
# [5] = ATG_M_32_XSP1: Attagene TRANS-FACTORIAL Multi-Species (XSP1) HepG2 Assay for M32 Transcription Factor (Internal Marker) (AID 2283799)
# Outline: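 HepG2 cells transiently transfected with multi-species TRANS reporter units, dosed 24 h with 3 nM 6-alpha-fluorotestosterone present. Internal-marker reporter mRNA quantified by RT-PCR and capillary electrophoresis; positive-direction fit versus DMSO.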
# [6] = target: Peroxisome proliferator-activated receptor gamma (Homo sapiens) (UniProt P37231); assay: ATG_hPPARg_XSP1: Attagene TRANS-FACTORIAL Multi-Species (XSP1) HepG2 Assay for human Peroxisome Proliferator-activated Receptor gamma (PPARg) (AID 2283800)
# Protocol: (§1) ATG_XSP1_multi-species_TRANS is a cell-based, multiplexed assay created by modifying the existing Attagene TRANS-FACTORIAL system to include a panel of nuclear receptors from some or all the following species: human (Homo sapiens), mouse (Mus musculus), frog (Xenopus laevis), zebrafish (Danio rerio), chicken (Gallus gallus), and turtle (Chrysemys picta). The ECOTOX-FACTORIAL format uses HepG2, a human liver cell line, with measurements taken at 24 hours after chemical dosing in a 24-well plate. Xsp1 included 3 nM 6-alpha-fluorotestosterone to partially stimulate the androgen receptor.ATG_hPPARg_XSP1 is one of 29 assay components measured or calculated from the ATG_XSP1_multi-species_TRANS assay. It is designed to make measurements of mRNA induction, a form of inducible reporter, as detected with fluorescence intensity signals by Reverse transcription polymerase chain reaction (RT-PCR) and Capillary electrophoresis technology.The assay endpoint ATG_hPPARg_XSP1 was analyzed in the positive analysis fitting direction relative to DMSO as the negative control and baseline of activity. […] Furthermore, this assay endpoint can be referred to as a primary readout, because this assay has produced multiple assay endpoints where this one serves a reporter gene function. […]
# [7] = tested on: zebrafish Peroxisome Proliferator-activated Receptor gamma (PPARg), gene 557037; assay: ATG_zfPPARg_XSP1: Attagene TRANS-FACTORIAL Multi-Species (XSP1) HepG2 Assay for zebrafish Peroxisome Proliferator-activated Receptor gamma (PPARg) (AID 2283801)
# Protocol: as §1, with “receptor.ATG_zfPPARg_XSP1” for “receptor.ATG_hPPARg_XSP1”, “ATG_zfPPARg_XSP1” for “ATG_hPPARg_XSP1”
# Chain of Estrogen receptor beta (Homo sapiens) (Q92731 whole entry, looked up, the tested form may be a part): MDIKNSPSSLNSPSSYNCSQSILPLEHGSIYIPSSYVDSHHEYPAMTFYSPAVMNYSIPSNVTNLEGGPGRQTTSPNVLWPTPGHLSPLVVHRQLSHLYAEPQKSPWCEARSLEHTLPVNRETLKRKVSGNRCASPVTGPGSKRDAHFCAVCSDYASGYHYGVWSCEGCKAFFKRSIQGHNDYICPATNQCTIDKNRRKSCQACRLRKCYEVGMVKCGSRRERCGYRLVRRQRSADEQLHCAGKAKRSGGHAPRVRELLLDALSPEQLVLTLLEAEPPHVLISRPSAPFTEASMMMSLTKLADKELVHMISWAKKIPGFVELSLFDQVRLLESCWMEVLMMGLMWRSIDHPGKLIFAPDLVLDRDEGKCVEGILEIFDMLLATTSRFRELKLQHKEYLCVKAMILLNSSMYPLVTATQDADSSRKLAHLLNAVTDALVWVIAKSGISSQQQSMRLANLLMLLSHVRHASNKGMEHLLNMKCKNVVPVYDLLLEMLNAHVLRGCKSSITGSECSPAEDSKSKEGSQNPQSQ
# Chain of Peroxisome proliferator-activated receptor gamma (Homo sapiens) (P37231 whole entry, looked up): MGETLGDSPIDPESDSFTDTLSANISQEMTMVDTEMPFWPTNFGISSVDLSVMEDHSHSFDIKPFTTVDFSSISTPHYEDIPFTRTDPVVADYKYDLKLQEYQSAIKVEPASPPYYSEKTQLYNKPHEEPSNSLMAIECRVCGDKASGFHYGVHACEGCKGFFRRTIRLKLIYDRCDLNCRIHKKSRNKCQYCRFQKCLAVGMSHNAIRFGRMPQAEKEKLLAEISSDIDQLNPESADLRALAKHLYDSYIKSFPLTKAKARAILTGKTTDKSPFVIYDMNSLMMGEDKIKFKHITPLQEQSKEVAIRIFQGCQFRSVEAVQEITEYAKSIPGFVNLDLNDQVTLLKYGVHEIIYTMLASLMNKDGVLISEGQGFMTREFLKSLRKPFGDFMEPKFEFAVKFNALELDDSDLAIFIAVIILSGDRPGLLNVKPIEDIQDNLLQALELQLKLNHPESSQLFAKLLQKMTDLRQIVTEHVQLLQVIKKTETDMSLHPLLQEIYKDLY
# Chain of GAL4 Transcription Factor (Internal Marker), GAL4 (gene 855828) (P04386 whole entry, looked up, the tested form may be a part): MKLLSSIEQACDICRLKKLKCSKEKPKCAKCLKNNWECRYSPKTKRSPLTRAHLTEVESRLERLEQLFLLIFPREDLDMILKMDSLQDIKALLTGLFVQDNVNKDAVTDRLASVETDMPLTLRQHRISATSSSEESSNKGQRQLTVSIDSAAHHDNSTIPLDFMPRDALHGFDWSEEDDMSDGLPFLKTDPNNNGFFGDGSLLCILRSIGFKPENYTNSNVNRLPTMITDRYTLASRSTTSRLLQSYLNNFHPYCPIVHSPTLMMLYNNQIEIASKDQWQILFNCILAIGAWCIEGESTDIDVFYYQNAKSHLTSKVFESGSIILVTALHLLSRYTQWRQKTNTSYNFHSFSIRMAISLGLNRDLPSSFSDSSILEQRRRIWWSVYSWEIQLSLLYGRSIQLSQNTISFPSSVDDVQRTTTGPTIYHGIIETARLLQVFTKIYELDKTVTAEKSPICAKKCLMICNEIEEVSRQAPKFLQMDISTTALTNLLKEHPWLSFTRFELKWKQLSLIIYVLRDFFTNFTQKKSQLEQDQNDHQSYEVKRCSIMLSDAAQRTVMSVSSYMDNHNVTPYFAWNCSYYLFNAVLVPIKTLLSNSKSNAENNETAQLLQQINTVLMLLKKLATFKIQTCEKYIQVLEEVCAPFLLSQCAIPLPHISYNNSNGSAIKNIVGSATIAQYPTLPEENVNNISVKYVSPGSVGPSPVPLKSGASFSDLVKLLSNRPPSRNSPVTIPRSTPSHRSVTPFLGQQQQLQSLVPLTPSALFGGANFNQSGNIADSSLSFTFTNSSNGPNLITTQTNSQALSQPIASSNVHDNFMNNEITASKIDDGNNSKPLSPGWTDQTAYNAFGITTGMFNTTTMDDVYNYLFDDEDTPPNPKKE
compound,measurement,setting,value
O=P(OC(CCl)CCl)(OC(CCl)CCl)OC(CCl)CCl,AC50,[1],26 µM (active)
same,outcome,[2],inactive
same,outcome,[3],inactive
same,outcome,[4],inactive
same,outcome,[5],inactive
same,outcome,[6],inactive
same,AC50,[7],78.6 µM (active)
